From PubChem BioAssay
Shown are actives, neighbours in structure and some others; about 7.8% of the full set was active somewhere.
HCV inhibitor = qHTS Assay for Inhibitors of Hepatitis C Virus (HCV) | Potency, µM (highest dose often 41.8 µM), for the others: at the top dose activity change, negative = inhibition, hits mostly inhibitors | Huh7.5.1 HCVcc-Cre infection, luciferase reporter, 44 h | hit rate 3.4% among 340,000; active = well fitted inhibition curve with a large enough effect; inconclusive = small, poorly fitted or top-dose-only effect, or another doubt; inactive = no such curve, though single readings can be large or run the other way; also: potency is read from the fitted curve at half-maximal effect
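Reporter virus HCVcc-Cre (~0.5 moi) infects cells exposed to compound; seeding density 1,000 cells/well with 4 h settling beforehand. Luminescence, 15 sec read, taken 44 h post-infection following a 15 min RT substrate incubation.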
LASV entry inh = qHTS for Inhibitors of binding or entry into cells for Lassa Virus; Potency, µM (titrated, usually from 37.9 µM), inactives show at the highest dose activity change, negative = inhibition, hits mostly inhibitors; hit rate 1.2% among 300,000; Lassa virus pseudotype entry inhibition, cell reporter; calls by dose curve; tested in HEK293 cells; also: potency is read from the fitted curve at half-maximal effect; nearly all actives have a fitted effect of over 50% in size
MARV entry inh = qHTS for inhibitors of binding or entry into cells for Marburg Virus. Marburg virus pseudotyped entry inhibition, cell reporter. Potency, µM (series often up to 37.8 µM), inactives show top-dose activity change, negative = inhibition, most hits filed as inhibitors. hit rate 1.8% among 300,000. AID 540276, 2011; calls by dose curve; tested in HEK293 cells; also: potency is read from the fitted curve at half-maximal effect
HCMV inh = qHTS Assay for inhibitors of the human cytomegalovirus (HCMV) | activity change, negative = inhibition, % at 57.5 µM | HFF cells, HCMV-luciferase reporter, 72 h; stronger effect = lower value | AID 1259415, 2018 | hit rate 4.5% among 410,000; in the data active = activity change below about -60%; inconclusive = no clear call, values can overlap the other calls; inactive = above about -39%
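Steps: HFFs plated, 16 h 37C; compounds added; HCMV-luciferase added to MOI 1 PFU/cell; 72 h 37C; OneGlo reagent, 5 min room temperature; luminescence read, normalized to controls.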
Vaccinia Venus = qHTS for Stage-Specific Inhibitors of Vaccinia Orthopoxvirus: Venus Reporter Primary qHTS; Vaccinia virus Venus reporter expression, fluorescence; Potency, µM (doses to about 36.5 µM), inactives show top-dose activity change, negative = inhibition, most hits filed as inhibitors; hit rate 0.46% among 330,000; AID 720580, 2013; calls by dose curve; tested in A549 cells; also: potency is read from the fitted curve at half-maximal effect; nearly all actives have a fitted effect of over 30% in size
Vaccinia mCherry = qHTS for Stage-Specific Inhibitors of Vaccinia Orthopoxvirus: mCherry Reporter Primary qHTS; AID 720579, 2013; Potency, µM (top dose mostly 36.5 µM), inactives show at the highest dose activity change, negative = inhibition, most hits filed as inhibitors; hit rate 0.63% among 310,000; Vaccinia virus mCherry reporter infection, fluorescence; calls by dose curve; tested in A549 cells; also: potency is read from the fitted curve at half-maximal effect; nearly all actives have a fitted effect of over 35% in size
An asterisk follows results filed as active; i = inactive; ? = inconclusive; / = no result given; [ ] = another dose, or the depositor's remark. % is scaled to controls: 0 for no effect and ±100 for the full control effect.

SMILES	HCV inhibitor	LASV entry inh	MARV entry inh	HCMV inh	Vaccinia Venus	Vaccinia mCherry
CCOc1ccc(NC(=O)c2ccncc2)cc1	14.0%	29.7%	-13.2%	13.5	-8.5%	-11.8%
Cc1oc(-c2cccc(Cl)c2)nc1CN1CCC(C(=O)N2CCN(c3ccccn3)CC2)CC1	?	/	/	/	-23.2%	-27.4%
CCC(C)(C)n1nnnc1C(c1cc2cc3c(cc2[nH]c1=O)OCO3)N1CCCCC1 (stereo not given)	3.0%	5.7%	12.4%	65.7	-15.2%	-11.4%
O=C(Nc1ccc(F)cc1F)c1ccc(-n2cnnc2)cc1	/	7.6%[46.1 µM]	/	14.6	-0.5%	-9.3%
O=C(Nc1ccc(-c2noc(CCc3ccccc3)n2)cc1)c1cccnc1	11.2µM*	?	?	?	?	/
COc1ccc(/C=N/n2cnnc2SCc2ccc(OC)cc2)cc1	-7.2%	2.51µM*	-13.0%	-24.7	-15.3%	-17.0%[1.46 µM]
O=C(Nc1ccn(Cc2c(F)c(F)cc(F)c2F)n1)c1ccc(COc2ccc(Cl)cc2Cl)o1	12.6µM*	?	?	-37.8	/	/
COc1cc(CC(=O)Nc2cccc(SC)c2)cc(OC)c1OC	14.1µM*	-0.5%[46.1 µM]	?	-14.5	-5.8%	i
O=S(=O)([N-]c1nc2ccccc2nc1-[n+]1ccccc1)c1ccc(Cl)cc1	24.2%	0.6%	0.0%	-62.2*	-12.6%	/
O=C(Nc1ccccc1)Nc1ccccc1Br	-8.7%	?	-22.1%	-31.8	-15.2%	-8.5%
Cc1cc2ccccc2nc1SCC(=O)N1CCCC1	1µM*	-0.3%	10.1%	-20.2	/	/
CCc1ccc(-c2cc(C)no2)cc1S(=O)(=O)N1CCN(c2ccc(OC)cc2)CC1	?	?	?	-67.0*	-14.1%	-14.9%
CCOc1cccc2sc(NC(=O)CCS(=O)(=O)c3ccccc3)nc12	22.4µM*	?	10µM*	/	-27.8%	?
COc1ccccc1NCCC(=O)OCC(=O)NC1CCCCC1	6.7%	17.4%	?	-34.7	-3.6%	-18.0%
Clc1ccc(COc2ccccc2CNCc2cccnc2)cc1	10µM*	-24.7%	?	-30.3	-6.6%	-11.4%
O=C(CN1CCN(c2ccc(O)cc2)CC1)Nc1cc([N+](=O)[O-])ccc1Cl	1.3%	4.2%	?	-68.5*	-7.5%	-2.7%
Cc1ccc(OCC(=O)OCc2cc(=O)n3c(C)csc3n2)cc1	/	-2.1%[46.1 µM]	/	-1.9	-7.0%	-16.3%
OCCN1CCN(CC/C=C2/c3ccccc3Sc3ccc(C(F)(F)F)cc32)CC1	0.891µM*	5.8µM*	8.91µM*	-29.7	-28.6%	-15.7%
COc1cc(NC(=O)C2=C(N3CCOCC3)/C(=C/c3ccc(Cl)cc3)CC2)cc(OC)c1OC	17.1%	-18.1%	15.8µM*	45.1	-5.8%	i
CN(C)CCNC(=O)c1cccc2nc3cccc(F)c3nc12	?	-9.3%	?	-98.8*	3.16µM*	?
O=C1c2ccccc2NC(c2ccccc2OCc2ccccc2)N1Cc1ccco1 (stereo not given)	/	/	/	/	-6.4%	6.3%
N#Cc1cccc(NC(=O)CSc2nc3c(cc2C#N)N2CCC3CC2)c1	/	?	?	-82.7*	-16.8%	-23.3%
COc1cccc(CC2(CO)CCCN(Cc3cc4ccccc4[nH]3)C2)c1 (stereo not given)	-17.9%	?	3.98µM*	4.6	-22.5%	?
Cc1ccc(S(=O)(=O)Nc2ccc3c(c2)C(=O)N([C@H](C)CO)C[C@H](C)[C@@H](CN(C)C(=O)Nc2ccc(C(F)(F)F)cc2)O3)cc1	12.6µM*	/	/	10.5	-25.3%	-17.7%
Cc1ccc2[nH]c(=O)c(CN(CC3CCCO3)S(=O)(=O)c3c(C)ccc4nsnc34)cc2c1 (stereo not given)	-18.7%	?	?	-3.7	/	/
SMILES	HCV inhibitor	LASV entry inh	MARV entry inh	HCMV inh	Vaccinia Venus	Vaccinia mCherry
COC1C(OC(=O)c2ccc(C)[nH]2)C(O)C(Oc2ccc3c(O)c(NC(=O)c4ccc(O)c(CC=C(C)C)c4)c(=O)oc3c2Cl)OC1(C)C (stereo not given)	1.58µM*	/	/	-19.3	-19.2%	-3.0%
COc1ccc(C2c3c(-c4ccccc4O)n[nH]c3C(=O)N2Cc2ccco2)cc1OC (stereo not given)	-1.3%	?	-13.8%[46.1 µM]	-30.7	-16.7%	-2.7%
O=C(c1ccco1)N1CCN(C(=O)c2cn(-c3ccccc3)nc2-c2ccccc2)CC1	-19.3%	/	/	135.3	/	/
Cn1c(=S)oc2ccccc21	10.7%	5.3%	2.1%[46.1 µM]	28.6	3.8%[7.34 µM]	i[7.34 µM]
C=CCOc1ccccc1CN1CCC(n2nccc2NC(=O)C2CCOC2)CC1 (stereo not given)	17.0%	9.3%	-13.0%	?	-11.9%	-16.4%
O=C(CN(c1ccc(Cl)c(C(F)(F)F)c1)S(=O)(=O)c1ccccc1)N1CCc2ccccc2C1	/	-14.5%[46.1 µM]	/	-16.5	-4.6%	-16.4%
O=C(Cc1ccc([N+](=O)[O-])cc1)c1c(O)cc(O)cc1O	25.4%	/	/	-21.6	/	/
COc1cccc(Cn2cc(C)cc(NC(=O)NCc3ccccc3)c2=O)c1	-22.5%	/	/	11.2	/	/
CC(=O)c1ccc(C(=O)Nc2ccc(N3CCOCC3)cc2)cc1	-8.8%	-0.2%	16.0%	16.4	-5.8%	/
CC[C@]12c3[nH]c4ccccc4c3CCN1C(=O)C(CC(=O)NCCc1ccccn1)C[C@@H]2C(=O)N1CCN(C(=O)c2ccco2)CC1 (stereo not given in full)	0.562µM*	/	/	5.2	-14.6%	i
Cc1cc2c(cc1S(=O)(=O)NCc1ccc(F)cc1)n(C)c(=O)c(=O)n2C	/	11.1%[46.1 µM]	/	-8.5	-1.9%	-9.7%
Cc1ccccc1CN1[C@H]2CCCC[C@@H]2OCCS1(=O)=O	/	/	/	/	-21.5%	-1.0%
O=C(NC(=S)Nc1ccc(Br)c(Cl)c1)C1CC1	10µM*	/	/	-5.8	/	/
COc1ccc(NC(=O)CCc2ccccc2)cc1S(=O)(=O)N1CCCCC1	-12.5%	-18.3%	?	?	-13.9%	-23.8%
COc1cccc(/C=N/Nc2nc(Nc3ccc([N+](=O)[O-])cc3)nc(N3CCCC3)n2)c1O	?	?	2µM*	?	-27.9%	3.98µM*
O=C(c1cnc(N2CCN(c3ncccn3)CC2)c2ccccc12)N1CCN(c2ncccn2)CC1	11.2µM*	-27.9%	?	?	-23.8%	-8.2%
CN1C(C(=O)c2ccccc2)=C(N)c2ccccc2S1(=O)=O	3.8%	-5.5%[46.1 µM]	-7.3%[46.1 µM]	64.7	-11.3%	-4.1%
Cc1ccccc1C(=O)OCc1cc(=O)n2nc(C(C)C)sc2n1	/	?	/	-0.8	-8.1%[7.34 µM]	-10.4%[7.34 µM]
COC1=CC2C(=O)C(C(c3ccccc3)C2C)C1(O)c1cccc(OC)c1 (stereo not given)	/	/	15.2%[14.2 µM]	/	/	/
Cc1ccc(CCNC(=O)c2cc3c(s2)-c2ccccc2OC3)cc1	/	/	-0.7%[46.1 µM]	-88.6*	-13.4%[7.34 µM]	-2.5%[7.34 µM]
